# How the values were obtained:
# Experiment in all cases: PBM binding z-score (relative to random genomic background probes); higher = stronger binding; sequences stand for … in GC…GCGATTGACAGCGTAGAATGAAGG
# [1] = system: FXR:RXRa (NR concentration 270 nM, RXRa partner concentration 90 nM)
# Outline: (§1)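 Antibodies against each partner of ligand-free nuclear receptor dimers (one per run) detected binding on custom Agilent 4×180K protein-binding microarrays after 1 h incubation. The double-stranded probes had 34-nt variable regions carrying direct-repeat seeds, single-nucleotide variants, half-site ablations and random human genomic background sequences. Binding z-scores, from regression-normalized fluorescence, use the random background probes as reference.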
# [2] = system: LXRa:RXRa (NR concentration 270 nM, RXRa partner concentration 90 nM)
# Outline: as §1
# [3] = system: LXRa homodimer (NR concentration 270 nM)
# Outline: as §1
# [4] = system: LXRb:RXRa (NR concentration 270 nM, RXRa partner concentration 90 nM)
# Outline: as §1
# [5] = system: LXRb homodimer (NR concentration 270 nM)
# Outline: as §1
# [6] = system: PPARa:RXRa (NR concentration 270 nM, RXRa partner concentration 90 nM)
# Outline: as §1
# [7] = system: PPARg:RXRa (NR concentration 180 nM, RXRa partner concentration 90 nM)
# Outline: as §1
# [8] = system: PPARg:RXRa 270nM:90nM, anti-RXR (NR concentration 270 nM, RXRa partner concentration 90 nM)
# Outline: as §1
# [9] = system: PPARg:RXRa 30nM:10nM, anti-RXR (NR concentration 30 nM, RXRa partner concentration 10 nM)
# Outline: as §1
# [10] = system: PPARg:RXRa 90nM:30nM, anti-RXR (NR concentration 90 nM, RXRa partner concentration 30 nM)
# Outline: as §1
# [11] = system: PPARg:RXRa DBDmut IVT, anti-RXR (DBD mutation: RXRa K156A/R161A, NR concentration 270 nM, RXRa partner concentration 90 nM)
# Outline: as §1
# [12] = system: PPARg:RXRa IVT, anti-PPARg (NR concentration 270 nM, RXRa partner concentration 90 nM)
# Outline: as §1
# [13] = system: PPARg DBDmut:RXRa IVT, anti-PPARg (DBD mutation: PPARg1 K132A/R137A, NR concentration 270 nM, RXRa partner concentration 90 nM)
# Outline: as §1
# [14] = system: PPARg DBDmut IVT, anti-PPARg (DBD mutation: PPARg1 K132A/R137A, NR concentration 270 nM)
# Outline: as §1
# [15] = system: PPARg homodimer (NR concentration 180 nM)
# Outline: as §1
# [16] = system: PXR:RXRa (NR concentration 270 nM, RXRa partner concentration 90 nM)
# Outline: as §1
# [17] = system: PXR homodimer (NR concentration 270 nM)
# Outline: as §1
# [18] = system: RARa:RXR (NR concentration 270 nM, RXRa partner concentration 90 nM)
# Outline: as §1
# [19] = system: RARa homodimer (NR concentration 270 nM)
# Outline: as §1
# [20] = system: RARb:RXRa (NR concentration 270 nM, RXRa partner concentration 90 nM)
# Outline: as §1
Sequence,PBM binding z-score [1],PBM binding z-score [2],PBM binding z-score [3],PBM binding z-score [4],PBM binding z-score [5],PBM binding z-score [6],PBM binding z-score [7],PBM binding z-score [8],PBM binding z-score [9],PBM binding z-score [10],PBM binding z-score [11],PBM binding z-score [12],PBM binding z-score [13],PBM binding z-score [14],PBM binding z-score [15],PBM binding z-score [16],PBM binding z-score [17],PBM binding z-score [18],PBM binding z-score [19],PBM binding z-score [20]
ACTAGCAGGCCAAGATTGGGTCACTCAAACAAAG,-0.0447,-0.288,-0.493,0.338,-0.861,1.33,0.272,0.402,-0.526,-0.361,0.594,1.6,-0.903,-0.363,0.0638,0.192,-0.441,0.988,-0.597,1.47
TCATATAGTTAATACAGGTGAAAGTCGGCATCTA,1.36,1.88,0.641,1.3,0.448,1.8,1.13,2.41,4.54,3.7,2.82,1.74,1.53,1.48,1.32,1.05,0.721,1.59,2.34,0.914
TCTTGTAGATCAACAGGAAGTTAAGAAAGATCGA,0.112,0.0523,-0.395,-0.15,-0.422,0.364,0.0673,1.13,2.73,1.58,1.64,0.249,0.464,0.377,-0.378,-0.183,-0.761,-0.00111,0.174,-0.318
CCGTCTGGGGCAGAAAGGTTACCATACCATCCGG,0.119,0.206,-0.115,0.58,-1.19,1.64,0.9,1.95,0.171,0.988,0.505,0.764,-1.18,-1.86,0.553,0.821,-0.115,1.51,-0.0366,1.54
ATCTCTAAGTAAAGTTCAGTGAAAGATCGATAGA,1.27,1.99,1.87,1.23,0.906,1.66,1.4,2.92,1.3,2.75,0.19,0.648,1.26,1.06,1.44,2.03,1.8,1.34,1.77,2.63
GGAACGAGGGCAAGTGGATAGCAGAGTTTGATGG,0.68,0.618,-0.0905,0.0624,-0.475,1.36,1.21,1.21,-0.127,0.598,3.83,2.95,0.27,0.066,0.34,0.612,0.421,0.505,-0.0317,2.65
CGAACTAGGTCATTGACTGGACAGTGAATAGTAA,4.77,2.75,0.235,1.83,-0.381,4.74,7.36,6.43,3.34,5.78,8.06,8.06,5.21,5.65,0.956,0.89,0.0623,1.78,0.262,3.52
CCTCGGAGGACAACAGGCGGTCAGAGCTGCCAGA,-0.211,-0.0211,0.394,-0.76,-1.15,-0.468,-0.327,-0.898,-0.775,-1.03,-0.178,-0.851,-1.43,-1.37,-0.158,-0.464,-0.435,-0.312,-0.034,1.61
ATATGGAGGTTATCGGGTCATTCAGTTTGCGCAT,4.63,4.39,2.28,3.8,1.41,4.84,5.29,5,2.08,3.73,4.66,4.91,1.95,1.8,2.89,4.61,8.4,4.75,1.62,3.26
ATATGTAGGATACATCCGGGTCATTCAGGCTATG,1.21,1.31,0.653,1.61,0.399,2.9,2.14,1.77,0.797,1.28,3.21,3.86,1.63,1.37,1.25,2.39,1.38,2.42,0.161,1.2
TATACAGGGTCAAAGGCCAGAATACGAATGTCGA,6.57,5.89,2.16,4.62,2.29,5.89,7.8,7.19,5.21,7.33,1.98,4.81,2.92,2.34,2.02,3.86,0.553,5.78,0.841,4.28
GCTCGGAGGACGAGGTCAGAGCTTTGTCCGTAGA,1.88,1.6,-0.0578,1.38,-1.38,2.9,0.449,1.04,-0.495,0.269,-0.0575,0.506,-0.927,-1.57,0.162,2.57,0.107,2.7,-1.37,2.92
TCTTGTAGATCAATAGAGGTTAAGAAGGTGCGCT,0.831,2.82,0.464,1.44,-0.193,2,0.18,1.52,2.75,1.95,1.45,0.982,-0.0465,0.519,0.274,2.12,-0.00143,1.94,0.262,0.921
GCTTACGGGTCAAACGTTATAGCATGAATAGAAT,6.35,4.13,-0.166,4.02,0.282,5.72,6.02,6.15,2.96,5.31,4.87,4.1,1.95,1.38,1.25,3.37,-0.15,4.41,0.0211,3.76

# From the supplement of paper PMC6555819
